Assay results as given in PubChem BioAssay AID1461 (National Center for Advancing Translational Sciences (NCATS), 2008).
In all, about 220,000 compounds went through this assay and about 2,300 (1%) were called active. Not shown: some 6% with an inconclusive outcome. Calls come from the whole dose curve; as a rule, active = well fitted inhibition curve with a large enough effect; inconclusive = small, poorly fitted or top-dose-only effect, or effect the other way; inactive = no such curve, though single readings can be large or run the other way. The list comes from a sample in which actives are over-represented; it also holds similar structures and randomly drawn compounds.

What follows are compounds tested against Neuropeptide S receptor (Homo sapiens) (UniProt Q6W5P4) (assay: qHTS Assay for Antagonists of the Neuropeptide S Receptor: cAMP Signal Transduction). Settings: CHO-NPSR cells, cAMP TR-FRET, antagonist mode; series mostly up to 38.3 µM; activity change, negative = inhibition: at the top concentration.
Neuropeptide S receptor (Homo sapiens), sequence (Q6W5P4 whole entry, looked up): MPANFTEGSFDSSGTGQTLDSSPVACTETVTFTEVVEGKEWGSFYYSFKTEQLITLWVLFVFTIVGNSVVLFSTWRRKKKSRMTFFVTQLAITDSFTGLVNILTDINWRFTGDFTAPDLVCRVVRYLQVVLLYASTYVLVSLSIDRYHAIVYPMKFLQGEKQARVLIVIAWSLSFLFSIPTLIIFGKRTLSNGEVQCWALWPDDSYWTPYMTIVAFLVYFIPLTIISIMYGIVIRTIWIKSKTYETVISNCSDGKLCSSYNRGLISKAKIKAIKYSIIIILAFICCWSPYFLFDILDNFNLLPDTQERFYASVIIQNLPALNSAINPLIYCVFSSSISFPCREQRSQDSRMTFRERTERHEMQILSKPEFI
Excerpt: NIH Chemical Genomics Center [NCGC] NIH Molecular Libraries Probe Production centers Network [MLPCN] MLPCN Grant: X01-DA026210-01 Assay Submitter (PI): Heilig, Markus Alexander NCGC Assay Overview: Neuropeptide S receptor (NPSR), previously known as GPR154, is a recently de-orphanized G protein coupled receptor. Its endogenous ligand is the 20 amino acids peptide Neuropeptide S (NPS). […] NPS and its receptor are found in various tissues. Specifically they are highly expressed in brain areas that have been implicated in modulation of arousal, stress and anxiety. Central administration of NPS in mice produces an unusual profile of activity by inducing wakefulness and arousal, while at the same time suppressing anxiety. Therefore, NPSR may represent a novel drug target for the treatment of sleep and anxiety disorders. To identify NPSR antagonists, we developed a cell-based cAMP assay. NPS can stimulate the production of cAMP in Chinese hamster ovary cells stably expressing NPS receptor. This change in intracellular cAMP level can be detected by a homogeneous LANCE cAMP assay based on the TR-FRET (time resolved fluorescence resonance energy transfer) between a europium-labeled cAMP tracer complex and a cAMP-specific antibody labeled with Alexa Fluor 647. The europium-labeled cAMP tracer complex is formed by the tight interaction between Biotin-cAMP (b-cAMP) and streptavidin labeled with Europium-W8044 chelate (Eu-SA). Light pulse at 320 nm excites the europium of the cAMP tracer and the energy emitted is transferred to the Alexa molecule bound to the cAMP antibody, generating a TR-FRET signal at 665 nm. Residual energy from the europium will produce a light at 620 nm. The native unlabeled cAMP from cell lysates competes with the europium-cAMP tracer for antibody binding and reversely reduces the emission signal of Alexa by interrupting FRET between the two labeled molecules. Both emission signals from the FRET donor (620 nm) and the acceptor (665 nm) can be detected by a plate reader in the TRF mode. Expression of result in fluorescence ratio (665 nm/620 nm) helps to normalize differences due to cell density and reagent dispensing. This assay was successfully optimized to a 1536-well plate format.
NCGC Assay Protocol Summary: A Chinese hamster ovary (CHO) cell line stably expressing the NPS receptor (CHO-NPSR) was obtained from Dr. Heilig lab at NIAAA and maintained in F-12 Kaighn's media (Invitrogen, Carlsbad, CA, 21127) supplemented with 10 % FBS, 100 units/ml penicillin, 100 ug/ml streptomycin and 250 ug/ml geneticin at 37C, 5% CO2 in a humidified atmosphere. Before the assay, aliquots of cells were frozen and stored at -135C. The assay was performed in 1536-well format. Data are reported for both the ratio of the two emission wavelengths, and also for the component 'donor' channel, Em2=620. Data were normalized to the controls for basal activity (DMSO only) and 100% inhibition (No NPS control). IC50 values were determined from concentration-response data modeled with the standard Hill equation. NPS 1536-well assay protocol: (1) Fresh or frozen CHO-NPSR cells were suspended in F-12 Kaighn's media supplemented with 10 % FBS, 100 units/ml penicillin and 100 ug/ml streptomycin. Cells were plated at 4 ul/well (1200 cells) to white, tissue culture treated 1536-well plates, and then cultured at 37C, 5 % CO2 for 16 to 30 hours. (2) Add 23 nl/well of compound in DMSO solution. The final titration for each compound was between 0.6 nM and 46 uM. (3) Add 1 ul of stimulation reagent (1X HBSS buffer, 5 mM HEPES, 0.1% BSA, 500 uM RO-201724 (Sigma-Aldrich, B8279), 1.5% Alexa 647-labeled anti-cAMP antibody (from Perkin Elmer), 100 nM NPS) (4) Incubation at 37C, 5 % CO2 for 60 min. (5) Add 1 ul/well detection reagent. Detection reagent was prepared by adding biotin labeled cAMP (4%), streptavidin labeled with Europium-W8044 chelate (1.33%) and TritonX-100 (1%) to detection buffer. […]
% is set by controls: 0 for no effect and ±100 for the full control effect; potency is the fitted concentration of half-maximal effect.
Note: nearly all actives have a fitted effect of over 50% in size.

SMILES	Potency	activity change, negative = inhibition
Fc1ccc(C2N3CCCN23)cc1 (stereo not given)		28.7% (inactive)
CC1C2Cn3c(nc4ccccc43)C1N(C)O2 (stereo not given)		20.9% (inactive)
CC(=O)Cc1ccc(OC(C)C)cc1		-24% (inactive)
CC(=O)Oc1ccccc1C(=O)Nc1ncc([N+](=O)[O-])s1	3.16 µM (active)	
O=c1[nH]c(CN2CC=C(c3ccccc3)CC2)nc2scc(-c3cccs3)c12		25.8% (inactive)
CCOc1cccc(=NC2CCCCC2)c2c(C)[nH]c(C)c12	6.31 µM (active)	
CNC(=O)Nc1ccc(C(O)(C(=O)OC)C(F)(F)F)cc1 (stereo not given)		26.3% (inactive)
COc1cccc(CN2CCCC(C(=O)c3ccccc3SC)C2)c1O (stereo not given)		-42.8% (inactive)
Cc1cccc(N2C(=O)NC(=O)/C(=C\c3cnn(-c4ccccc4)c3)C2=O)c1	10 µM (active)	
O=C1CC(=O)N(Cc2ccccc2)C(=O)N1CCCCCCN1C(=O)CC(=O)N(Cc2ccccc2)C1=O		4.26% (inactive)
CCCCCCCCCCCCn1ccc(=N)cc1	6.31 µM (active)	
O=C1NC(=O)N(c2ccc(F)cc2)C(=O)/C1=C/c1ccc2c(c1)CCCN2Cc1ccccc1		-19.5% (inactive)
CCN1CC2C3CCC(C)(O3)C2C1 (stereo not given)		-11.5% (inactive)
CC1=C2C(=O)C3C(CC=C4CC(OC5OC(O)C(O)C(O)C5CO)CCC43C)C2CCC12OC1CC(C)CNC1C2C (stereo not given)		8.99% (inactive)
O=c1[nH]c(=O)n(-c2ccc(F)cc2)c(O)c1C=NCCN1CCCCC1		-19.9% (inactive)
CN(C)CC1CCCCC1=O (stereo not given)		-18.5% (inactive)
COc1cccc(N2C(=O)NC(=O)/C(=C\c3ccc([N+](=O)[O-])s3)C2=O)c1		-36.3% (inactive)
COc1ccc(-n2c(O)c(C(C)=Nc3ccc4c(c3)CCC4)c(=O)[nH]c2=O)cc1		27.1% (inactive)
CCC(C)n1c(O)c(/C=N/Nc2nc3c(c(=O)n(C)c(=O)n3C)n2C)c(=O)[nH]c1=S (stereo not given)		5.88% (inactive)
C/C=C/CC1(CC)C(=O)NC(=S)NC1=O		-14.4% (inactive)
